Assay [1] in a line: qHTS profiling for inhibitors of Plasmodium falciparum proliferation (AID 504749). Further: nearly all actives have a fitted effect of over 60% in size.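 On activity, negative = inhibition: 0% = DMSO vehicle and full inhibition = artemisinin control.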 As to conditions: P. falciparum in erythrocytes, SYBR Green DNA, 72 h. The procedure, abridged:
(§1)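 Infected RBCs, 0.3% parasitemia/2.5% Hct final; cpd 72 h, 37 C, 5% CO2; lysis buffer with saponin/triton/SYBR Green I, o/n RT dark; FI 485/535; norm. to artemisinin (0.29 uM) and DMSO.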

The subject of assay [2] is 3D7. Described as above. As to conditions: P. falciparum in erythrocytes, SYBR Green DNA, 72 h; series mostly up to 28.7 µM. The procedure, abridged:
as §1

Assay [3] has as its system 7G8. Described as above. To be noted: P. falciparum in erythrocytes, SYBR Green DNA, 72 h; series mostly up to 28.7 µM. An outline of the steps:
as §1

The subject of assay [4] is AA1029. Described as above. To be noted: P. falciparum in erythrocytes, SYBR Green DNA, 72 h; series mostly up to 28.7 µM. The procedure, abridged:
as §1

Assay [5] concerns AS120. Described as above. To be noted: P. falciparum in erythrocytes, SYBR Green DNA, 72 h; series mostly up to 28.7 µM. The procedure, abridged:
as §1

[6] abbreviates: at 28.7 µM (top of the series), parasite line A.
Where [7] appears, read: at 28.7 µM (top of the series), parasite line B.
Where [8] appears, read: at 12.8 µM (top of the series), parasite line A.
The mark [9] stands for this setting: at 12.8 µM (top of the series), parasite line B.

Each structure is given as a SMILES string. Records with an inconclusive call do not appear. Values without a mark were called inactive. Calls of active or inactive are those of the source. The call rests on the fitted dose curve; in most records, active means well fitted inhibition curve with a large enough effect; inconclusive means small, poorly fitted or top-dose-only effect; inactive means flat fitted curve, though single readings scatter.
Potency means the concentration at half of the fitted maximal effect.

On to `Cc1ccc(N=CN(C)C=Nc2ccc(C)cc2C)c(C)c1`, for which the activity, negative = inhibition in assay [1] (setting [6]) is 5.73%; in assay [1] (setting [7]), 9.78%. Moreover, the Potency result in assay [2], in assay [3], in assay [4] and in assay [5] was “inactive” in each case.

As to `CC(C)NCC(O)c1ccc(N)c(C#N)c1` (configuration not stated), the values for the activity, negative = inhibition in assay [1] (setting [6]) and in assay [1] (setting [7]) were 10.9% and -9.32%, respectively. The Potency result in assay [2], in assay [3], in assay [4] and in assay [5] was “inactive” in each case.

`COc1ccc(CN2CCNCC2)c(OC)c1OC`: the activity, negative = inhibition in assay [1] (setting [8]) is 8.69%; in assay [1] (setting [9]), 4.48%. The Potency entry in assay [2], in assay [3], in assay [4] and in assay [5] was “inactive” each time.

In the case of `C[C@]12C=CC(=O)C=C1CC[C@@H]1[C@@H]2CC[C@@]2(C)[C@H]1CC[C@]2(C)O`, the activity, negative = inhibition in assay [1] (setting [6]) was 0.454%; in assay [1] (setting [7]) it was 5.05%. In addition, the Potency result in assay [2], in assay [3], in assay [4] and in assay [5] was “inactive” in each case.

Consider `O=c1n(Cl)c(=O)n(Cl)c(=O)n1Cl`, for which the activity, negative = inhibition is 0.0387% in assay [1] (setting [6]) and 2.68% in assay [1] (setting [7]). Further, the Potency entry in assay [2], in assay [3], in assay [4] and in assay [5] was “inactive” each time.

Regarding `c1cc2c(c(N3CCNCC3)c1)OCCO2`, the activity, negative = inhibition in assay [1] (setting [6]) is 8.64%; in assay [1] (setting [7]), 11.7%. In addition, the Potency result in assay [2], in assay [3], in assay [4] and in assay [5] was “inactive” in each case.

As for `COC(=O)C1=CCCN(C)C1`, the activity, negative = inhibition in assay [1] (setting [6]) is 0.472%; in assay [1] (setting [7]), 19.4%. For the same compound, the Potency result in assay [2], in assay [3], in assay [4] and in assay [5] was “inactive” in each case.

Regarding `CC(C)C(Br)C(=O)NC(N)=O` (configuration not stated), the figures for the activity, negative = inhibition in assay [1] (setting [6]) and in assay [1] (setting [7]) were 10.2% and 11.6%, respectively. In addition, the Potency result in assay [2], in assay [3], in assay [4] and in assay [5] was “inactive” each time.

For the compound `C[N+](C)(C)CCOC(=O)C(O)(c1ccccc1)c1ccccc1`, the figures for the activity, negative = inhibition in assay [1] (setting [6]) and in assay [1] (setting [7]) were 12.8% and 7.74%, respectively. Further, the Potency result in assay [2], in assay [3], in assay [4] and in assay [5] was “inactive” each time.

In the case of `CCC(=O)O[C@H]1CC[C@H]2[C@@H]3CCC4=CC(=O)CC[C@]4(C)[C@H]3CC[C@]12C`, the figures for the activity, negative = inhibition in assay [1] (setting [8]) and in assay [1] (setting [9]) were 4.77% and 12.2%, respectively. For the same compound, the Potency result in assay [2], in assay [3], in assay [4] and in assay [5] was “inactive” each time.

As for `C[N+]1(CCC(C(N)=O)(c2ccccc2)c2ccccc2)CCCCC1`, the activity, negative = inhibition in assay [1] (setting [6]) is -14.5%; in assay [1] (setting [7]), -9.8%. Further, the Potency result in assay [2], in assay [3], in assay [4] and in assay [5] was “inactive” in each case.

Regarding `NC(=O)CN1CCCC1=O`, the activity, negative = inhibition is -0.277% in assay [1] (setting [8]) and 13.3% in assay [1] (setting [9]). Besides, the Potency entry in assay [2], in assay [3], in assay [4] and in assay [5] was “inactive” each time.

In the case of `CC(Cc1ccccc1)NCc1ccccc1Cl` (configuration not stated), the activity, negative = inhibition in assay [1] (setting [6]) is -0.799%; in assay [1] (setting [7]), -0.104%. In addition, the Potency entry in assay [2] was “inactive”. Further, in assay [3], the Potency was 11.2 µM (active).

In the case of `c1ccc2nc(N3CCNCC3)ccc2c1`, the activity, negative = inhibition was 16.1% in assay [1] (setting [6]) and 9.33% in assay [1] (setting [7]). Besides, the Potency result in assay [2], in assay [3], in assay [4] and in assay [5] was “inactive” throughout.
